# Rows were chosen to be rich in hits. Some 8.9% of all compounds tested hit in one or more screens of this group.
# IMPase inh = qHTS Assay for Identifying the Cell-Membrane Permeable IMPase Inhibitors. inhibition (IP1 accumulation), % at 46.1 µM. AID 901, 2007. CHO-M1 cells, IP1 accumulation, HTRF TR-FRET ratio. 120,000 tested, under 10 active. Inositol monophosphatase 1 (Rattus norvegicus), P97697; active = well fitted curve in the direction sought with a large enough effect in the signal ratio, not every such curve was filed as active; inconclusive = small, poorly fitted or top-dose-only effect, or a change in a side signal; inactive = no such curve, though single readings can be large or run the other way; the % refers to the signal ratio;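 note: cells stimulated with carbachol in lithium chloride buffer; plate controls were DMSO basal wells for no effect and reference inhibitor wells for full effect; higher means more IMPase inhibition seen as more IP1 and lower FRET ratio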
#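 Cellular IMPase inhibition is scored as a rise in cytosolic IP1, detected by competitive TR-FRET between d2-labelled IP1 and a europium anti-IP1 antibody. M1-expressing CHO cells were stimulated with carbachol for 30 min at 37C, with lithium (50 mM LiCl) present in the buffer.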
# ALOX12 inhib = qHTS Assay for Inhibitors of 12-hLO (12-human lipoxygenase). purified 12-hLO, xylenol orange hydroperoxide absorbance. AID 1452, 2008. 0.12% of 150,000 active. Potency, µM (doses to about 57.1 µM), for inactives: at the top dose activity change, negative = inhibition, actives largely listed as inhibitors. Polyunsaturated fatty acid lipoxygenase ALOX12 (Homo sapiens), P18054; note: potency is the fitted concentration of half-maximal effect; nearly all actives have a fitted effect of over 55% in size
#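 150 nM 12hLO, 25 mM Hepes pH 7.0 + 0.01% Triton X-100; cpd preinc 15 min RT; 40 uM arachidonic acid, 30 min RT; Fe-XO 30 min; A573/A405 ratio as read-out.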
# NPSR antag = qHTS Assay for Antagonists of the Neuropeptide S Receptor: cAMP Signal Transduction; 1% of 220,000 active; AID 1461, 2008; CHO-NPSR cells, cAMP TR-FRET, antagonist mode; Q6W5P4; Potency, µM (series often up to 38.3 µM), for inactives: at the highest dose activity change, negative = inhibition, usual class: inhibitors; note: potency is the fitted concentration of half-maximal effect; nearly all actives have a fitted effect of over 50% in size
# Target sequence (Q6W5P4 whole entry, looked up): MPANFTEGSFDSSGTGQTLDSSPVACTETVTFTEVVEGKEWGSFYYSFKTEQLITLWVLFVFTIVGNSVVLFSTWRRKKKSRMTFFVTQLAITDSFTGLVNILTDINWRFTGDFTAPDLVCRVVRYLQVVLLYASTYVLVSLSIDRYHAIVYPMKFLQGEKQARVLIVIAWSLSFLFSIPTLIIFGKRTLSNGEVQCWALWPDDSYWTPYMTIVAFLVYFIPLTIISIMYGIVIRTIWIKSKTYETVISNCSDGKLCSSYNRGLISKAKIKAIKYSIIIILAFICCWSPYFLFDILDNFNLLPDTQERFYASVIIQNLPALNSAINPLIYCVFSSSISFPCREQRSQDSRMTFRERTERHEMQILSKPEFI
# IMPase Li inh = qHTS Assay for Identifying the Cell-Membrane Permeable IMPase Inhibitors: Potentiation with Lithium. CHO-M1 cells, IP1 TR-FRET (IP-One), carbachol + lithium. Potency, µM (highest dose often 59.4 µM), for inactives: at the highest dose activity, negative = IMPase inhibition, usual class: inhibitors. 0.35% of 210,000 active. AID 1457, 2008;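 note: IP1 builds up when IMPase is blocked and the TR-FRET signal falls; potency is the fitted concentration of half-maximal effect; plate controls were basal vehicle for no effect and high inhibitor control for full effect; nearly all actives have a fitted effect of over 50% in size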
#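 Concentration–response in CHO-M1 cells, lithium-potentiated; 30 min at 37C. IP1 detected by competitive TR-FRET after 10 min lysis at RT. Hill-fitted AC50.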
# HPGD block = qHTS Assay for Inhibitors of HPGD (15-Hydroxyprostaglandin Dehydrogenase) | Potency, µM, for the others: at the top dose activity change, negative = inhibition, actives largely listed as inhibitors | purified HPGD, NADH fluorescence kinetic, PGE2 substrate | 15-hydroxyprostaglandin dehydrogenase [NAD(+)] (Homo sapiens), P15428 | AID 894, 2007 | 4.3% of 150,000 active; active = well fitted inhibition curve with a large enough effect, not every such curve was filed as active; inconclusive = small, poorly fitted or top-dose-only effect, or another doubt; inactive = no such curve, though single readings can be large or run the other way; note: potency is the fitted concentration of half-maximal effect
#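 20 nM HPGD preincubated 15 min at room temperature with compound in 50 mM Tris-HCl pH 8, 0.01% Tween 20. Started with 1 mM NAD+ and 30 uM prostaglandin E2; NADH fluorescence (360/450 nm) read 5 times over 30-s intervals, last minus first.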
# ALDH1A1 block = qHTS Assay for Inhibitors of Aldehyde Dehydrogenase 1 (ALDH1A1). Aldehyde dehydrogenase 1A1 (Homo sapiens), P00352. Potency, µM (titrated, usually from 75.3 µM), inactives show at the top dose activity, negative = inhibition, hits mostly inhibitors. 7.3% of 220,000 active. Purified ALDH1A1, NADH fluorescence, propionaldehyde substrate. AID 1030, 2008; active = well fitted inhibition curve with a large enough effect, not every such curve was filed as active; inconclusive = small, poorly fitted or top-dose-only effect, or another doubt; inactive = no such curve, though single readings can be large or run the other way;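 note: potency is the fitted concentration of half-maximal effect; plate controls were no enzyme wells and a reference inhibitor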
# * = called active by the depositor; ? = inconclusive; · = not tested or not shown; [ ] = dose if it differs, or a comment. Unless noted, calls come from the whole dose curve; as a rule, active = well fitted curve in the direction sought with a large enough effect; inconclusive = small, poorly fitted or top-dose-only effect, or another doubt; inactive = no such curve, though single readings can be large; an effect the other way counts as inactive or inconclusive. Unless noted, % is set by controls: 0 for no effect and ±100 for the full control effect.
SMILES,IMPase inh,ALOX12 inhib,NPSR antag,IMPase Li inh,HPGD block,ALDH1A1 block
COc1ccc(C(=O)CSc2nnc(-c3ccco3)c(-c3ccco3)n2)cc1,·,·,-17%,12%,·,4µM*
COc1cc(/C=c2\s/c(=C(/C#N)C(=O)N3CCCC3)n(-c3ccccc3)c2=O)ccc1O,1,-3%,-11%[46.1 µM],-17%[38.3 µM],-13%,23%
COc1ccc(C(=O)Nc2cccc(C(C)=O)c2)cc1S(=O)(=O)N1CCOCC1,-2,-2%,-15%[46.1 µM],-4%[38.3 µM],-1%,-9%
COc1ccc(C(CC(=O)NCCN2CCOCC2)NS(=O)(=O)c2ccc(C)cc2)cc1 (configuration not stated),5,9%,-5%[46.1 µM],-10%[38.3 µM],4%,-12%
COc1ccc(C2C3C=CCC(c4cccc(-c5ccc(C)cc5)c4)C3C(=O)N2Cc2ccccc2)cc1Cl (configuration not stated),·,·,10µM*,·,·,·
Cc1ccc(C(=O)Oc2c(S(=O)(=O)c3ccccc3)c(C)nn2-c2ccccc2)cc1,-1,·,·,·,·,·
CC1CCN(CCOc2cccc(Br)c2)CC1,·,-1%,16%,7%,-5%,-4%
Cc1cccc(-n2c(-c3ccoc3C)n[nH]c2=S)c1,·,-5%,-5%,-22%,25µM*,-3%
CON1C(=O)C(=O)N(OC)C(C)(C)C1(C)C,·,-1%,23%,0%,1%,20µM*
Cn1c(=O)c2c(nc(CN3CCN(c4ccccc4)CC3)n2CCN2CCOCC2)n(C)c1=O,-13,1%,4%[46.1 µM],-1%[38.3 µM],2%,?
COc1ccc(N(C(=O)c2ccco2)C(C(=O)NC2CCCC2)c2cccs2)cc1 (configuration not stated),·,·,46%,8%,·,7%
O=C(Nc1ccc(C(F)(F)F)cc1)c1csc(-c2ccncc2)n1,·,·,-30%,13%,·,-6%
CCOC(=O)c1cc(-c2cccnc2)nn1-c1ccccc1,·,·,-4%,-6%,·,-8%
CN(C(=O)/C=C/c1cnc2ccccc2c1)C1CCCCC1,·,·,-26%,4%,·,?
CCCCNC(=O)c1onc(CSc2ccc(C(C)C)cc2)c1C(=O)O,-2,-7%,-13%[46.1 µM],7%[38.3 µM],10µM*,1%
O=C(C(c1ccccc1)c1ccccc1)N(Cc1ccco1)C1CCS(=O)(=O)C1 (configuration not stated),-11,-8%,-5%[46.1 µM],7%[38.3 µM],-4%,1%
CC(C)n1cnc2c(N(C)c3ccccc3)nc(N(CCN(C)C)Cc3ccccc3)nc21,·,·,10µM*,·,·,·
O=c1oc2c(O)c(O)cc3c(=O)oc4c(O)c(O)cc1c4c23,?,-4%,10%,-5%,0.89µM*,-7%
Cc1[nH]c2ccccc2c1C1(O)C(=O)N(Cc2ccc3c(c2)OCO3)c2ccccc21 (configuration not stated),-11,-22%,9%[46.1 µM],14%[38.3 µM],-19%,0.71µM*
CCn1c(SCC(=O)c2ccc(F)cc2)nnc1-c1ccoc1C,?,-8%,-26%[46.1 µM],48%[38.3 µM],?,22µM*
Cc1ccc(CNC(=O)c2ccccc2SCC(=O)NCC2CCCCC2)cc1,-5,1%,0%[46.1 µM],·,·,5%
COc1ccc(Cc2n[nH]c(=S)n2N)cc1OC,·,·,2%,-5%,·,10µM*
CC1Cc2ccccc2N1Cc1nc2cc(Cl)ccc2c(=O)[nH]1 (configuration not stated),-7,-12%,-6%[46.1 µM],23%[38.3 µM],-23%,?
CCN(CC)S(=O)(=O)c1ccc(N2CCCC2)c(NS(=O)(=O)c2ccccc2)c1,·,-4%,-21%,13%,-13%,0.35µM*
CC(=O)c1ccc(OCC(O)CN2CC(C)OC(C)C2)cc1 (configuration not stated),6,0%,15%[46.1 µM],-6%[38.3 µM],-5%,15%
COc1ccc(NS(=O)(=O)c2cc(NC(=O)C3CC3)ccc2N2CCCCC2)cc1,·,·,13µM*,11%,·,-11%

# From PubChem
